Experimental data: PubChem BioAssay (EPA / NIEHS)
Values joined by “and” are separate entries in the source; they are usually repeats but may differ in a detail not shown here. Equal entries are not always repeated. A structure can be active in one record and inactive in another. Active and inactive are the calls of the source. How the source made its calls: active means hit-call score of the fitted dose curve at least 0.9, where 1 is the maximum; inactive means score below 0.9.

The compounds below were run on Macrophage Inflammatory Protein-1 Alpha (MIP1a), CCL3 (gene 6348) (assay: BSK_IMphg_MIP1a: BioMAP Diversity Plus: IMphg Assay for Macrophage Inflammatory Protein-1 Alpha (MIP1a) Biomarker Activity (AID 2284255)). Settings: primary human endothelial cells with macrophages.
Protocol: BSK_IMphg is a cell-based, multiplexed-readout assay that uses venular endothelial cells and macrophages, a human vascular primary cell, with measurements taken at 24 hours after chemical dosing in a microplate: 96-well plate.BSK_IMphg_MIP1a is an assay component measured in the BSK_IMphg assay. It measures MIP-1a antibody related to regulation of gene expression using ELISA technology.Data from the assay component BSK_IMphg_MIP1a was analyzed at the endpoint, BSK_IMphg_MIP1a, in the positive analysis fitting direction relative to DMSO as the negative control and baseline of activity. Using a type of binding reporter, gain or loss-of-signal activity can be used to understand protein changes. To generalize the intended target to other relatable targets, this assay endpoint is annotated to the 'cytokine' intended target family, where the subfamily is 'inflammatory factor'.
The levels of cell surface (or secreted, indicated by the prefix "s") biomarker endpoints were measured by ELISA. Overt cytotoxicity to cells in confluent adherent cultures (all systems other than the BT system) was assessed by measuring total protein levels using sulforhodamine B (SRB) staining in parallel cultures at the time of biomarker measurements, indicated as SRB endpoints. For proliferation assays for adherent cell types, individual cell types are cultured at sub-confluence and relative cell numbers quantified by SRB staining at time points optimized for each system (48 h: 3C and CASM3C systems; 72 h: BT and HDF3CGF systems; 96 h: SAg system). SRB was performed by staining cells with 0.1% SRB after fixation with 10% TCA and reading wells at 560 nm.Viability and proliferation of PBMC (T cells) was quantified by Alamar Blue reduction for the SAg and BT systems. For PBMC viability (referred to as PBMC Cytotoxicity within the assay endpoint names), cells were plated (75,000/well in a 96-well plate) and then chemical samples added for 1 h before addition of activators, SEB and TSST-1 (20 ng/mL final concentration each). Cells were incubated for 90 h. Then, Alamar Blue (20 uL/well) (Invitrogen, Cat DAL1100) was added for 6 h, and the plates were read with a fluorescence microplate reader at 546/580 nm (excitation/emission). For PBMC proliferation, cells were plated and activated as above but incubated for only 16 h prior to addition of Alamar Blue. Plates were read after 6 h.

SMILES | AC50 | outcome
O=C(Cl)C(F)(F)C(F)(F)C(F)(F)C(F)(F)C(F)(F)C(F)(F)C(F)(F)F | 237 nM (active) | inactive
C=CC(=O)OCC(F)(F)C(F)(F)C(F)(F)C(F)(F)C(F)(F)C(F)(F)C(F)(F)C(F)F | – | inactive
O=C(O)C(F)(F)C(F)(F)C(F)(F)OC(F)(C(F)(F)F)C(F)(F)F | – | inactive
NC(=O)C(F)(F)C(F)(F)C(F)(F)C(F)(F)C(N)=O | – | inactive
C=C(C)C(=O)OCC(F)(F)C(F)(F)C(F)(F)C(F)F | – | inactive
OCC(F)(F)C(F)(F)C(F)(F)C(F)(F)C(F)(F)C(F)(F)C(F)(F)C(F)(F)CO | 50 µM (active) and 51.6 µM (active) | –
C[Si](Cl)(Cl)CCC(F)(F)C(F)(F)C(F)(F)C(F)(F)C(F)(F)C(F)(F)F | – | inactive
COC(F)(C(F)F)C(F)(F)F (stereo not given) | – | inactive
O=S(=O)(O)CCC(F)(F)C(F)(F)C(F)(F)C(F)(F)C(F)(F)C(F)(F)C(F)(F)C(F)(F)F | – | inactive
O=C(O)CCC(F)(F)C(F)(F)C(F)(F)C(F)(F)C(F)(F)C(F)(F)C(F)(F)F | 1.39 µM (active) and 1.57 µM (active) | –
O=C(F)C1(F)C(F)(F)C(F)(F)C(F)(F)C(F)(F)C1(F)F | – | inactive
O=S(=O)(O)CCC(F)(F)C(F)(F)C(F)(F)C(F)(F)F | – | inactive
CN(C(=O)C(F)(F)C(F)(F)C(F)(F)F)[Si](C)(C)C | – | inactive
NC(=O)C(F)(F)C(F)(F)C(F)(F)F | – | inactive
O=C(O)CCC(F)(F)C(F)(F)C(F)(F)F | – | inactive
C=CC(=O)OCCC(F)(F)C(F)(F)C(F)(F)C(F)(F)F | – | inactive
CO[Si](C)(CCC(F)(F)C(F)(F)C(F)(F)C(F)(F)C(F)(F)C(F)(F)F)OC | – | inactive
NCC(F)(F)C(F)(F)C(F)(F)C(F)(F)C(F)(F)C(F)(F)C(F)(F)C(F)(F)F | – | inactive
OC(O)C(F)(F)C(F)(F)F | – | inactive
O=S(=O)(OCC(F)(F)F)C(F)(F)C(F)(F)C(F)(F)C(F)(F)F | 21 µM (active) and 5.95 µM (active) | –

SMILES | AC50 | outcome
O=C(Cl)C(F)(F)C(F)(F)C(F)(F)C(F)(F)C(F)(F)C(F)(F)F | – | inactive
O=C(O)C(F)(F)C(F)(F)C(F)(F)OC(F)(F)F | – | inactive
CNS(=O)(=O)C(F)(F)C(F)(F)C(F)(F)C(F)(F)C(F)(F)C(F)(F)C(F)(F)C(F)(F)F | – | inactive
CCOC(=O)CC(=O)C(F)(F)C(F)(F)F | – | inactive
OCC(F)(F)C(F)(F)C(F)(F)CO | – | inactive
OCC(O)CC(F)(F)C(F)(F)C(F)(F)C(F)(F)C(F)(F)C(F)(F)C(F)(F)C(F)(F)F (stereo not given) | – | inactive
O=S(=O)(Cl)C(F)(F)C(F)(F)C(F)(F)C(F)(F)C(F)(F)C(F)(F)C(F)(F)C(F)(F)F | – | inactive
O=C(O)C(F)(F)C(F)(F)C(F)(F)C(=O)O | – | inactive
NC(O)(C(F)(F)F)C(F)(F)F | – | inactive
O=C(O)C(F)(F)OC(F)(F)C(F)(F)OC(F)(F)C(F)(F)OC(F)(F)F | – | inactive
FC(F)(F)C(F)(F)C(F)(F)C(F)(F)C(F)(F)C(F)(F)C(F)(F)CCI | – | inactive
NS(=O)(=O)C(F)(F)C(F)(F)C(F)(F)C(F)(F)C(F)(F)C(F)(F)F | – | inactive
FC(F)(F)C(F)(F)C(F)(F)CC1CO1 (stereo not given) | – | inactive
OCCCCC(F)(F)C(F)(F)C(F)(F)C(F)(F)F | – | inactive
C=CC(=O)OCC(F)(F)C(F)(F)C(F)(F)COC(=O)C=C | 47.1 µM (active) and 48 µM (active) | –
OCC(F)(F)C(F)(F)C(F)(F)C(F)(F)C(F)(F)C(F)(F)CO | – | inactive
OCCCC(F)(F)C(F)(F)C(F)(F)C(F)(F)C(F)(F)C(F)(F)C(F)(F)C(F)(F)F | 41 µM (active) and 56.7 µM (active) | –
NC(=O)C(F)(F)C(F)(F)C(F)(F)C(F)(F)C(F)(F)C(F)(F)C(F)(F)F | – | inactive
O=C(O)C(F)(F)C(F)(F)C(F)(F)C(F)(F)C(F)(F)C(F)(F)C(F)F | – | inactive
